Source: PubChem BioAssay AID743049 (Broad Institute, 2013)
Results with a measured potency or affinity are listed apart. Inconclusive results are not listed. The source made the active and inactive calls. How the calls were made is not given here.

Experiment: PAX8-dependent cell viability loss – plate reader, dry powder, dose response (AID 743049)
Details: PAX8-dependent cancer cell viability; series mostly up to 50 µM

Compound	outcome
Cc1ccccc1CNC(=O)C1CCCN(c2nnc(C)c3c(C)n(-c4ccccc4)nc23)C1 (configuration not stated)	inactive
COc1ccccc1C#Cc1ccc([C@@H]2[C@@H](C#N)N(C(=O)C3CCCCC3)[C@H]2CO)cc1	inactive
